The entries come from a sample that favours hits as a whole.
HT1080 IDH1KD tx: HT-1080 IDH1 knockdown cell toxicity (counter line); HT-1080 IDH1 knockdown viability, ATP luminescence, 48 h; Potency, µM (highest dose often 46.1 µM), for the others: top-dose activity, negative = toxicity, most hits filed as cytotoxic; hit rate 2% among 360,000; AID 686971;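 note: potency is the fitted concentration of half-maximal effect; 0% = DMSO wells and -100% = cell-free medium wells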
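After a 2 h attachment period, IDH1KD HT-1080 cells took pin-transferred compound for 48 h at 37 °C; ATP-based luminescence after 10 min room-temperature reagent incubation reported viability.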
ALOX12 inh: inhibitors of human 12S-lipoxygenase ALOX12; P18054; purified 12hLO, xylenol orange hydroperoxide absorbance; Potency, µM (series often up to 108 µM), for inactives: at the highest dose activity change, negative = inhibition, hits mostly inhibitors; hit rate 1.1% among 580,000; AID 1671190; note: potency is the fitted concentration of half-maximal effect
Target sequence (P18054 whole entry, looked up): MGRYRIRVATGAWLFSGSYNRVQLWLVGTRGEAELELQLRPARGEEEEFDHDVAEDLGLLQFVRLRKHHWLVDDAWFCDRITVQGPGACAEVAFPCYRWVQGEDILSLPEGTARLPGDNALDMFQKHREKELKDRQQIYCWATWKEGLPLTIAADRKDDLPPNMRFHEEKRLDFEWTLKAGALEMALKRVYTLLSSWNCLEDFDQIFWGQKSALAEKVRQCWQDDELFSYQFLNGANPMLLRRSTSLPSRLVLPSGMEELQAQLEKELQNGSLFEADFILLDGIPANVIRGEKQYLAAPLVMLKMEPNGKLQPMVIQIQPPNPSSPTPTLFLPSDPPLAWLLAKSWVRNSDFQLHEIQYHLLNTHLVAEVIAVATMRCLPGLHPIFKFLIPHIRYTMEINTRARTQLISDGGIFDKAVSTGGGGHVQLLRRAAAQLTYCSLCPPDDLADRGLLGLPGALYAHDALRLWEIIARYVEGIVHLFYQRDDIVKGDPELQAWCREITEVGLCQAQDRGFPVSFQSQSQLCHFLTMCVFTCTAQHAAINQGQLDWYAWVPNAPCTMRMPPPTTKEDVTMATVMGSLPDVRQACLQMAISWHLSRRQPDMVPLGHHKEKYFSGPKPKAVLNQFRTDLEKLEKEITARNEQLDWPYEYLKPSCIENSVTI
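Hydroperoxide product was detected by ferrous iron/xylenol orange as the 573 to 405 nm absorbance ratio. Arachidonic acid at 40 uM (final) was turned over for 30 min at room temperature by 150 nM human 12hLO, pH 7.0 Hepes buffer, after 15 min compound preincubation.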
IL1B secr inh: inhibitors of inflammasome signaling (IL-1 beta secretion) | THP-1 LPS/ATP IL-1B secretion, AlphaLISA, 16 h; hits give low values | AID 743279 | hit rate 4.7% among 360,000 | activity change, % at 57.5 µM; in the data active = activity change below about -50%; inconclusive = mostly about -30% to -49%
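Secreted IL-1B measured by AlphaLISA bead assay after 16 h compound exposure of THP-1 cells; compounds (final up to 57.5 uM) added 1 h before LPS (250 ng/mL) and ATP (1.25 mM) stimulation; lower signal means less secretion.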
TDP1 cell noCPT: qHTS for Inhibitors of human tyrosyl-DNA phosphodiesterase 1 (TDP1): qHTS in cells in absence of CPT; DT40 Tdp1-/- hTDP1 cells, no CPT, ATP luminescence, 48 h; Potency, µM (titrated, usually from 46.2 µM), inactives show at the top dose activity change, negative = growth inhibition, most hits filed as inhibitors; hit rate 15% among 420,000; note: potency is the fitted concentration of half-maximal effect; nearly all actives have a fitted effect of over 55% in size
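No-CPT arm: Tdp1-/-;hTDP1 DT40 cells (400/well) plus compounds, incubated ≥48 hr at 37 °C. Readout CellTiter-Glo luminescence.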
HT1080NT lethal: kills 2HG-producing HT-1080-NT fibrosarcoma cells | AID 686970 | hit rate 1.6% among 360,000 | Potency, µM (titrated, usually from 46.1 µM), for the others: top-dose activity, negative = less viability, actives largely listed as cytotoxic | HT-1080-NT fibrosarcoma viability, CellTiter-Glo ATP luminescence, 48 h;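 note: NT is the 2HG producing partner of a matched IDH1 knockdown line; potency is the fitted concentration of half-maximal effect; 0% = DMSO-treated cells and -100% = media-only wells without cells; nearly all actives have a fitted effect of over 55% in size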
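Compounds were tested in concentration-response format on HT-1080-NT cells for 48 hours at 37 degrees C. Cell viability came from CellTiter-Glo luminescence; curves were classified by r2, response magnitude and activity.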
TDP1 cell CPT: DT40-hTDP1 cell growth loss with CPT. hit rate 12% among 420,000. chicken DT40 Tdp1-/-;hTDP1 cells + 20 nM CPT, ATP luminescence, 48 h. Potency, µM (series often up to 46.2 µM), inactives show at the top dose activity change, negative = growth inhibition, most hits filed as inhibitors; note: potency is the fitted concentration of half-maximal effect; nearly all actives have a fitted effect of over 55% in size
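Chicken DT40 Tdp1-/- cells complemented with human TDP1, 400 cells/well, exposed to compounds plus 20 nM camptothecin for at least 48 h at 37 C; viability read as ATP content by CellTiter-Glo luminescence.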
* = called active by the depositor; ? = inconclusive; nt = not tested or not shown; [ ] = dose if it differs, or a comment. Unless noted, calls come from the whole dose curve; as a rule, active = well fitted curve in the direction sought with a large enough effect; inconclusive = small, poorly fitted or top-dose-only effect, or another doubt; inactive = no such curve, though single readings can be large; an effect the other way counts as inactive or inconclusive. Unless noted, % is set by controls: 0 for no effect and ±100 for the full control effect.

SMILES | HT1080 IDH1KD tx | ALOX12 inh | IL1B secr inh | TDP1 cell noCPT | HT1080NT lethal | TDP1 cell CPT
CC(C)CCN1CCC(O)(c2csc(CN3CCc4ccccc4C3)n2)CC1 | nt | 39%[176 µM] | nt | nt | nt | nt
O=C(CCC1CCCC1)N1CC2CC(C1)[C@H]1CCCC(=O)N1C2 (some centres undefined) | nt | 16% | nt | nt | nt | nt
CN(C)c1ccc(NC(=O)c2ccc(N3CCOCC3)nc2)cc1 | -6% | -14% | ? | ? | -9% | ?
Cc1cc(C(=O)CSc2n[nH]c(N)n2)c(C)n1C1CC1 | 3% | 161% | -8 | 21µM* | 5% | ?
CCOC(=O)c1cn2nc(-c3ccc(OC)cc3)cc2nc1C1CCN(C(=O)OC(C)(C)C)CC1 | 4% | 9% | ? | ? | 9% | ?
CCCOc1ccc(/C=C/c2[nH]c(=O)[nH]c(=O)c2[N+](=O)[O-])cc1OCC | -1% | -7% | -5 | 4% | 7% | 27%
CCCN(C(=O)Cn1nc(Cc2ccncc2)c2ccccc2c1=O)c1ccc(CC)cc1 | nt | 9% | nt | nt | nt | nt
CC(C)N1CC2(CC(c3ccccc3F)=NO2)CN1C(=O)c1ccco1 (centres undefined) | 9% | 0% | 14 | -9% | 14% | -2%
CN(Cc1ccc(Cl)cc1)S(=O)(=O)c1cn(C)c(=O)n(C)c1=O | nt | -10% | nt | nt | nt | nt
C/C(=N\NC(=O)c1nnn(-c2nonc2N)c1CN1CCCCC1)c1ccccc1O | ? | 1% | 95 | 13µM* | ? | 10µM*
COc1ccc(C(C[N+](=O)[O-])c2c(C)[nH]c3ccccc23)cc1OC (centres undefined) | -29% | -13% | ? | ? | -18% | ?
CCc1ccc(-c2cc(C)no2)cc1S(=O)(=O)N1CCN(c2ccc(F)cc2)CC1 | -23% | 1% | 13 | ? | -10% | ?
COc1ccc(N2CCN(C(=O)c3cn(C4CCCCC4)c(=O)c4c3c3ccccc3n4C)CC2)cc1 | nt | 5% | nt | 21µM* | nt | 23µM*
O=C(CCN1C(=O)c2ccccc2S1(=O)=O)Nc1ccccc1F | 13% | 7% | -60* | 24% | -1% | -9%
CC1(C)CC(=O)c2cc(OCC(=O)NCCCN3CCN(c4ccc(F)cc4)CC3)ccc2O1 | ? | -5% | ? | ? | ? | 11µM*
CC1(c2ccccc2)CC(C)(C)n2c(O)c(C3=NC(=S)NC3=O)c3cccc1c32 (centres undefined) | -1% | 0% | 34 | 23µM* | 1% | ?
Cc1cc(C)cc(NC2=C(c3ccccc3)C(=O)c3ccccc32)c1 | nt | ? | nt | ? | nt | 21µM*
CCOC(=O)C1CCCN(C(=O)c2cccc(S(=O)(=O)N(C)c3ccc(OC)cc3)c2)C1 (centres undefined) | 2% | 8% | 20 | ? | 1% | ?
Cc1ccc(C(=O)/C=C/c2ccc(-c3ccccc3Br)o2)cc1 | nt | 1.1µM* | nt | nt | nt | nt
CC(C)(C)c1cc(C(=O)NC2CC2)n(Cc2ccc(F)cc2)n1 | 4% | 0% | -4 | -11% | 2% | -20%
COc1cc(O)c(C(CCN2CCCC2)c2ccc3c(c2)OCO3)c(OC)c1 (centres undefined) | -7% | ? | ? | 23µM* | -1% | 23µM*
COc1ccc(/C=C2\C(=O)ON=C2c2ccccc2)cc1 | -13% | ? | ? | 21µM* | -2% | ?
CN(C)S(=O)(=O)N1CCCC(C(=O)c2ccc(-c3ccccc3)c(F)c2)C1 (centres undefined) | ? | 9% | -5 | 15µM* | -9% | 16µM*
O=c1c2cc(F)ccc2sn1-c1ccccc1 | ? | ? | -2 | 2.1µM* | ? | 1.8µM*
COc1ccc(N2C(=O)Cc3cc(OC)c(OC)cc3C2c2ccc(F)cc2)cc1 (centres undefined) | nt | -14% | nt | ? | nt | 23µM*
SMILES | HT1080 IDH1KD tx | ALOX12 inh | IL1B secr inh | TDP1 cell noCPT | HT1080NT lethal | TDP1 cell CPT
O=C(O)C(c1c[nH]c2cc(Br)ccc12)N1CCN(Cc2ccc(Cl)cc2Cl)CC1 (centres undefined) | nt | 40µM* | nt | nt | nt | nt
Cc1nnc(-c2cccc(Br)c2)c2cn(-c3ccccc3Cl)nc12 | -1% | -60% | ? | ? | 4% | 23µM*
CNC(=O)c1ccc(-c2nc(CN3CCN(C(=O)Nc4cccc(Cl)c4)CC3)c(C)o2)cc1 | nt | 38% | nt | nt | nt | nt
CCOC(=O)C(C)Oc1ccc2c(-c3ccccc3)cc(=O)oc2c1C (centres undefined) | nt | -18% | nt | nt | nt | nt
COc1ccccc1NC(=O)Nc1nc(CC(=O)NCc2cccnc2)cs1 | 4% | 12% | 4 | -14% | -1% | ?
O=C(OCc1cn([C@@H]2CN(CC3CCCCC3)[C@@H](c3ccccc3)C[C@H]2O)nn1)c1ccccc1 | -10% | -5% | -1 | 18µM* | -3% | ?
Clc1cccc(Cl)c1/C=C/c1nc2ccccc2[nH]1 | ? | nt | -26 | 16µM* | ? | ?
CCn1nc(C(=O)Nc2cccc(S(=O)(=O)N3CCCC3)c2)c2ccccc2c1=O | -25% | 176% | -15 | ? | -20% | ?
Cn1cc(CCC(=O)N2CCCC(C(=O)c3cccc4ccccc34)C2)cn1 (centres undefined) | 0% | 2% | -9 | ? | -7% | ?
Cc1cccc(-n2c(-c3ccco3)nc3c(cnn3-c3ccccc3C)c2=O)c1 | nt | ? | nt | ? | nt | 21µM*
COc1cc2c(cc1NC(=O)CN1C(=O)NC3(CCc4ccccc43)C1=O)oc1ccccc12 (centres undefined) | 15µM* | -5% | -17 | ? | 23µM* | ?
CC(C)(C)C1CCc2c(sc(N)c2C(N)=O)C1 (centres undefined) | 1% | nt | -64* | 18µM* | ? | 23µM*
COc1ccc2cc(C(=O)NCc3ccccc3CN3CCCC3)c(C)nc2c1 | nt | -1% | nt | nt | nt | nt
COc1ccc2nc(N3C(=O)C(O)=C(C(=O)c4ccco4)C3c3ccccc3OC)sc2c1 (centres undefined) | -1% | ? | 13 | ? | 4% | ?
Cc1ccc(CCNC(=O)c2ccc(CS(=O)(=O)c3ccc(Cl)cc3)o2)cc1 | nt | -5% | nt | -14% | nt | -8%
COc1ccc(N2C(=O)CSC23C(=O)N(Cc2cccc(C(F)(F)F)c2)c2ccccc23)cc1 (centres undefined) | nt | 3% | nt | 15µM* | nt | ?
c1ccc(CNc2nc(-c3ccoc3)nc3ccccc23)cc1 | nt | 16µM* | nt | ? | nt | ?

Screening data: PubChem, National Center for Advancing Translational Sciences (NCATS)
